High-throughput results: PubChem, Broad Institute
Shown are actives, neighbours in structure and some others; about 2.7% of the full set was active somewhere.
PAX8 inh HTS = inhibitors of PAX8-driven TPO luciferase reporter, primary screen, RMG-I cells, single concentration | SteadyGlo, 24 h | inhibition, % at 12.6 µM | 1.2% of 360,000 active | AID 652154, 2013;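 active = mean replicate inhibition at least 60% with every replicate also reaching 60%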;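 note: luciferase light reporting Pax8 driven TPO promoter activity; plate controls were median of neutral control wells for no effect and mitoxantrone controls for full effect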
EWS-Fli block = EWS/Fli-driven NR0B1 reporter inhibitors, primary screen, A673 cells, NR0B1 luciferase, luminescence, MLPCN library; 0.67% of 350,000 active; viability-normalised; inhibition, % at 12.6 µM; AID 651661, 2012;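 active = mean inhibition of at least 50% after viability correction, with every replicate also passing that limit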;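 note: firefly luciferase signal divided by Alamar Blue viability fluorescence both relative to DMSO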
F508del corr = F508del CFTR correction, initial screen, CFBE line, single point | activity (quench increase), % at 7.58 µM | CFBE cells, YFP halide quenching; stimulated with forskolin plus potentiator P3; % fluorescence drop versus neutral controls | 0.36% of 350,000 active;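 active = mean added fluorescence quench of at least 8% versus neutral control, with both replicates also reaching 8%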;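 note: cells transiently co-express mutant CFTR-F508del with the halide-sensitive YFP; corrector assay measuring rescue of mutant channel to the surface after 24 h compound exposure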
HIV Env fusion = inhibitors of HIV-1 Env-driven cell-cell fusion, primary screen, HeLa-JRFL effector, CEM21 target cells, luciferase; inhibition, % at 12.3 µM; 1.1% of 360,000 active; AID 651610, 2012;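 active = mean replicate inhibition score of at least 50 and every replicate individually at or above 50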;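 note: 0% = plate neutral controls and 100% = maraviroc near 300 nM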
PGC1a acetyl inh = inhibitors of PGC1a acetylation signal, primary screen, cell-based, U2OS, AlphaScreen, inhibitor mode. AlphaScreen anti-acetyl-lysine; with virally co-expressed GCN5 acetyltransferase. inhibition, % at 15.6 µM. 0.17% of 350,000 active;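 active = every replicate shows inhibition of at least 40%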;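 note: 0% = neutral control wells and 100% = positive control wells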
INS-1E GSIS act = GLuc luminescence reporter in INS-1E cells, primary screen for activators of glucose-dependent secretion of insulin; INS-1E GLuc reporter insulin secretion, 2-3 h; activation, % at 16.6 µM; 0.61% of 370,000 active; AID 743287, 2014;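 active = lowest replicate activation of at least 40%, so every replicate reaches that level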;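 note: 0% = median of neutral control wells and 100% = median of IBMX positive control wells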
The depositor's hits bear a star; / = no result shown; [ ] = dose if it differs, or a comment.

SMILES | PAX8 inh HTS | EWS-Fli block | F508del corr | HIV Env fusion | PGC1a acetyl inh | INS-1E GSIS act
COc1ccc(S(=O)(=O)N(C)C[C@@H]2Oc3ccc(NC(=O)CCCN(C)C)cc3C(=O)N([C@@H](C)CO)C[C@H]2C)cc1 | 27 | -2 | 1 | / | 3 | 4
Cn1cccc1-c1cc(C(=O)N/N=C/c2cc(Br)ccc2O)[nH]n1 | 74* | 4 | 6 | -3 | / | -5
COC(=O)c1cc(NCc2c(F)cccc2Cl)ccc1N1CCOCC1 | / | / | / | 34 | 5 | 2
COc1cc(C=c2c3ccccc3n3c2cc(-c2ccccc2)[n+]3C)cc(OC)c1OC | 93* | 8 | -2 | 20 | / | 24
C(=C\c1ccccc1)/CN1CCN(c2ncnc3c2oc2ccccc23)CC1 | / | / | / | 78* | 9 | 81
CCCCc1ccc(NC(=S)NCC2CCCO2)cc1 (stereo not given) | -13 | -12 | 3 | 9 | 19 | -8
S=c1[nH]nc(-c2cccnc2)n1/N=C/c1ccc(Br)s1 | 10 | / | / | 20 | / | -14
